Test results published in PubChem BioAssay AID2810 (NMMLSC, 2010).
About 65 (5%) of roughly 1,200 compounds were called active.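 Rule for the calls: active = at either tested dose, response and 90th-percentile vesicle-stain brightness of CD8 cells under set limits and under 9% cells vesicle-bound; inactive = the rest.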 The full list was thinned out, with actives kept by preference.

Assay: modulators of CD8 T cell-vesicle binding, confirmation, cherry-picked primary hits, two concentrations (AID 2810);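 note: lower values mean blocking of vesicle binding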;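 for percent response (vesicle binding): ratio of mean FL2 vesicle stain of CD8+ cells to that row's control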
Settings: 2C CD8+ T cell-vesicle binding, flow cytometry; for double positive events: CD8+/vesicle+ events
[1] = at 15.4 µM, stronger effect = lower value

SMILES	double positive events (at 7.7 µM)	double positive events [1]	percent response (vesicle binding) [1]	percent response (vesicle binding) (response, at 7.7 µM)
COc1ccc(CNc2nnnn2C)cc1	28.6%	12.4%	192% (inactive)	376%
CCNC(=O)CSc1nc(-c2ccccc2)cs1	25.1%	14.3%	215% (inactive)	240%
Cc1ccc(NC(=S)N(CCCN2CCOCC2)Cc2cccs2)c(C)c1	8.8%	24.8%	268% (inactive)	149%
CCc1c(C)nc(SCC(=O)Nc2nc(-c3ccc(OC)cc3)cs2)[nH]c1=O	33.4%	10.4%	192% (inactive)	289%
O=C(Cc1cccc(NC(=O)C2CCCN(C(=O)C3CC3)C2)c1)Nc1cccc(C(=O)N2CCCC2)c1 (stereo not given)	25%	13.2%	338% (inactive)	438%
Cc1c(NC(=S)NC(=O)CCc2ccccc2)c(=O)n(-c2ccccc2)n1C	21.8%	30.2%	295% (inactive)	278%
CC1CC(C)(C)NC(=S)N1CC(=O)NCc1ccccc1Cl (stereo not given)	8.8%	18.9%	506% (inactive)	79.3%
CCCCCC(=O)N[C@@H](c1ccccc1)[C@@H](O)C(=O)O[C@H]1C[C@@]2(O)[C@@H](OC(=O)c3ccccc3)C3[C@](C)(C(=O)[C@H](OC(C)=O)C(=C1C)C2(C)C)[C@@H](O)C[C@H]1OC[C@@]31OC(C)=O (stereo not given in full)	16.4%	12%	252% (inactive)	302%
NC(=O)NC(=O)COC(=O)CN1C(=O)C2CCCCC2C1=O (stereo not given)	15.9%	33.3%	345% (inactive)	151%
CCCOc1ccc(N2C(=O)CC(N(O)c3ccccc3)C2=O)cc1 (stereo not given)	17.3%	14.6%	158% (inactive)	254%
COc1ccc(NC(=O)COC(=O)c2cc(Cl)ccc2O)cc1S(=O)(=O)N1CCCCC1	27%	23.1%	366% (inactive)	227%
COc1ccc([C@H]2CC(=O)C=C(c3ccc(OC)nc3)C2)cc1	14.2%	9.6%	212% (inactive)	129%
COc1ccc([C@H]2CC(=O)C=C(c3cc(F)ccc3OC)C2)cc1	19.1%	16.3%	198% (inactive)	138%
C=CCN1C(=O)c2ccc(C(=O)N3CCN(S(=O)(=O)c4cccc(Cl)c4)CC3)cc2C1=O	12.4%	26.8%	118% (inactive)	125%
Cc1cc([N+](=O)[O-])nn1CC(=O)Nc1nccs1	35%	19.6%	221% (inactive)	201%
Cc1c2cccn2cc[n+]1C	16.6%	4.4%	29.6% (active)	159%
CCCc1cc(=O)[nH]c(SCC(=O)N2c3ccccc3CC2C)n1 (stereo not given)	26.4%	4.8%	139% (inactive)	285%
COC(=O)[C@]1(C)N[C@H](CN(C)S(=O)(=O)c2ccc(OC(F)(F)F)cc2)[C@@H]2C(=O)N(C)C(=O)[C@@H]21	9.2%	26.1%	907% (inactive)	443%
Cc1ccc(C(C)n2cc(C(=O)NCCN3CCN(C)CC3)nn2)cc1 (stereo not given)	11.2%	1.8%	36.8% (active)	155%
Cc1ccc(S(=O)(=O)Nc2c3ccccc3nc(=O)n2-c2ccccc2)cc1	21.4%	7.9%	50.6% (active)	180%
